Experimental findings from PubChem BioAssay are described below.

A short description of test [1]: inhibitors of TNFa-induced NFkB p65 translocation, primary screen, imaging, HUVEC, MLSMR starter and 10KST1 sets (AID 438;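 active = inhibition above 20% together with a positive visual image hit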;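 note: compound added about 3h40 before a 20 min TNFalpha stimulation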;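 for inhibition: signal is the nuclear over cytoplasmic p65 intensity ratio per well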). Particulars: HUVEC TNFa-induced p65 nuclear translocation; cell count: measured here: nuclei count (cytotoxicity indicator), at 2.08 µM; inhibition: at 2 µM, stronger effect = higher value, 0% TNFa-plus-vehicle, 100% no-TNFa wells.
Test [2] in a line: inhibitors of mutant huntingtin aggregation, primary screen, imaging, exon1htt(103Q)mCFP cells, high-content imaging (AID 483;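 active = visual image review flags a hit and inhibition of aggregation exceeds 20%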;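 note: compound exposure lasted 3 days before fixation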;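 for nuclei count: percent of the per-plate median nuclei count of sample wells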). The note with it: exon1htt(103Q)mCFP cell line, aggregate imaging, at 2 µM; inhibition of aggregation: stronger effect = higher value; nuclei count: measured here: cell count, toxicity.
The nature of test [3]: inhibitors of E-selectin induction by TNFa, primary screen, imaging, HUVEC, immunofluorescence, MLSMR starter and 10KST1 sets (AID 487;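 active = visually confirmed hit in the image check and inhibition above 20%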;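 for inhibition: signal is fraction of cell area covered by stained E-selectin grains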;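 for nuclei count: 100% = median nuclei count of all wells on the same plate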). The note with it: HUVEC TNFalpha-induced E-selectin immunofluorescence imaging, at 2 µM; inhibition: stronger effect = higher value; nuclei count: measured here: cell number, toxicity.
Test [4] concerns the target Voltage-gated potassium channel subunit beta-2 (Rattus norvegicus) (UniProt P62483). As to the kind of experiment: KvBeta enzyme negative modulators, primary screen, biochemical, NADPH fluorescence (AID 622;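 active = fluorescence slope higher than the sample average by over 3 SD, cut at about -0.22 in these data, passing the limit was not always enough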;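 note: slope of raw intensity against log time taken from 70 to 1610 s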). Particulars: recombinant KvBeta, 4-cyanobenzaldehyde reduction, at 10 µM, stronger effect = higher value.
Test [5] shares this target. The test can be described thus: KvBeta positive modulators, primary screen, biochemical, NADPH fluorescence (AID 623).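 Note: fluorescence intensity change per second fitted from 20 to 320 s.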 The note with it: Recombinant KvBeta, NADPH fluorescence decrease slope, 10 min; at 10 µM; stronger effect = lower value.
Test [6] has as its target Alpha-2C adrenergic receptor (Homo sapiens) (UniProt P18825). The test can be described thus: modulators of alpha2C/GIRK thallium flux, primary screen, cell-based, HEK293 alpha2C/GIRK1/2 (AID 624;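 active = fluorescence slope after compound addition differing from the mean of all screened samples at 99.7% confidence, in either direction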;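 note: slope of fluorescence ratio to pre-addition baseline per second over 15 to 24 s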). Particulars: thallium flux BTC fluorescence, at 10 µM, actives lie on both sides.
Test [7] is described as follows: inhibitors of Sendai virus-induced IRF3 signaling, primary screen, TLR/RLR signaling modifier project, cell-based, Sendai virus stimulus, luciferase, 10K MLSCN set (AID 602276;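 active = inhibition at or above 50% at 10 µM; inactive = inhibition below 50%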;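 note: firefly luciferase from ISG56 promoter only with Renilla not read in this screen; 0% = Sendai virus plus DMSO and 100% = medium plus DMSO without virus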). The note with it: HEK293 RL24 IRF3 luciferase reporter, at 10 µM, stronger effect = higher value. Background: In a reporter assay the amount or activity of a reporter protein is the signal.
Test [8] in a line: inhibitors of poly I:C-induced TLR3 signaling, primary screen, cell-based, poly I:C stimulus, luciferase, 10K MLSCN set (AID 602277;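 active = inhibition of the reporter signal at or above 50%; inactive = inhibition below 50%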). The note with it: HEK293-TLR3 RL24 IRF3 luciferase reporter, at 10 µM, stronger effect = higher value.

The structures appear in SMILES notation. Active and inactive are the calls of the source.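 Rule for the calls, unless noted: active = NADPH fluorescence slope more negative than the mean of all samples by about 3 SD, 99.7% confidence; inactive = the rest.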

Chain of Voltage-gated potassium channel subunit beta-2 (Rattus norvegicus) (P62483 whole entry, looked up): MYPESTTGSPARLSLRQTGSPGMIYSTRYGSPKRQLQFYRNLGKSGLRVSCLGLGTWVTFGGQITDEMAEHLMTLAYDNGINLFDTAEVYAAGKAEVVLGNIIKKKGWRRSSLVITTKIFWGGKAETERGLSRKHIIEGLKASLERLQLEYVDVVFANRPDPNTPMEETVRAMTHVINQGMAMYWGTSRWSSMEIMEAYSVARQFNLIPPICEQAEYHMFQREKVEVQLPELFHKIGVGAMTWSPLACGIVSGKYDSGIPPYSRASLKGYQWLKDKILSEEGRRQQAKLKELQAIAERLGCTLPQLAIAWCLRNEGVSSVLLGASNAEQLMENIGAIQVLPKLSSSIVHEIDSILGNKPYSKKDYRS
Chain of Alpha-2C adrenergic receptor (Homo sapiens) (P18825 whole entry, looked up): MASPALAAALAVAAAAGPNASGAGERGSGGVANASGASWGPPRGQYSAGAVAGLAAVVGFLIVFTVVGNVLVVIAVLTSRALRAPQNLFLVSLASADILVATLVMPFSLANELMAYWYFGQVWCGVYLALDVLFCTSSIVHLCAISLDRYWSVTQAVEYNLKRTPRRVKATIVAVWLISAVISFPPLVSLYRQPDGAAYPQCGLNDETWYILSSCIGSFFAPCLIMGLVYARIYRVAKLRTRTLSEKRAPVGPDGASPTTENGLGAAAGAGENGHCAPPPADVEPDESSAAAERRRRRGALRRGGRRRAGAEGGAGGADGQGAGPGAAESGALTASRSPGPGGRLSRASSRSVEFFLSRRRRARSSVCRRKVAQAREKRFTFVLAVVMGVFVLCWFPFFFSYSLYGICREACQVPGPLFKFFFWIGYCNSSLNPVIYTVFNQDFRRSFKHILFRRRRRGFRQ

A word on the inhibition: it is the drop in the measured response relative to a control, in per cent. Turning to `CCOC(=O)c1ccc(NC(=O)c2ccc(NS(C)(=O)=O)cc2)cc1`, in test [1], the cell count worked out at 473. Besides, the inhibition is -4.3% (inactive) in test [1], 32.9% (inactive) in test [3], 6.57% (inactive) in test [7] and 11.9% (inactive) in test [8]. Further, the inhibition of aggregation in test [2] was 8.8% (inactive). Besides, the nuclei count in test [2] was 95.3%; in test [3] it was 95.1%. Further, the fluorescence slope in test [4] was -0.401 (inactive). Moreover, the NADPH fluorescence slope in test [5] is 4e-05 (inactive). Moreover, in test [6], the slope was 0.00834 (inactive).

On to `CCCC(=O)Nc1nnc(Sc2ccc(N(C)C)cc2)s1`, for which, in test [1], the cell count is 671. In addition, the inhibition in test [1] was 4.8% (inactive); in test [3] it was -15.5% (inactive); in test [7] it was -1.24% (inactive); in test [8], -10.3% (inactive). Besides, the inhibition of aggregation in test [2] is -9.6% (inactive). Further, the figures for the nuclei count in test [2] and in test [3] were 96.4% and 97.6%, respectively. In addition, in test [4], the fluorescence slope was -0.466 (inactive). Also, the NADPH fluorescence slope in test [5] was -2.9e-05 (inactive). For the same compound, the slope in test [6] is 0.00582 (inactive).

Regarding `COc1ccc(-c2cc3ccc(OCc4nn[nH]n4)cc3oc2=O)cc1`, the cell count in test [1] amounted to 399. Also, the inhibition in test [1] was -17.5% (inactive); in test [3] it was -24.5% (inactive); in test [7], 8.69% (inactive); in test [8], -13% (inactive). Also, in test [2], the inhibition of aggregation was 5.4% (inactive). The nuclei count turned out to be 81.6% in test [2] and 84.5% in test [3]. For the same compound, the fluorescence slope in test [4] is -0.00551 (active). Also, in test [5], the NADPH fluorescence slope is 1.1e-06 (inactive). Besides, the slope in test [6] is 0.00437 (inactive).

As to `O=C(Nc1cccc(C(F)(F)F)c1)c1ccco1`, the cell count in test [1] worked out at 580. The inhibition in test [1] is -5.4% (inactive); in test [3], -33.8% (inactive); in test [7], -7.21% (inactive); in test [8], -42.6% (inactive). Also, the inhibition of aggregation in test [2] was 4.3% (inactive). Also, the results for the nuclei count in test [2] and in test [3] were 113% and 99.3%, respectively. Further, the fluorescence slope in test [4] was -0.617 (inactive). Also, in test [5], the NADPH fluorescence slope was -5.6e-05 (inactive). Further, the slope in test [6] is 0.00406 (inactive).

Turning to `CCOC(=O)/C=C1\SCC(=O)N1Cc1ccc(Br)cc1`, the cell count in test [1] amounted to 562. The inhibition was -4.8% (inactive) in test [1], -49.7% (inactive) in test [3], 10.8% (inactive) in test [7] and 20% (inactive) in test [8]. Further, the inhibition of aggregation in test [2] was -14.9% (inactive). For the same compound, the nuclei count in test [2] was 96%; in test [3] it was 116%. The fluorescence slope in test [4] was -0.462 (inactive). Further, the NADPH fluorescence slope in test [5] was -0.000366 (inactive). In addition, in test [6], the slope is 0.00633 (inactive).

For `CN(Cc1cccs1)C(=O)CCc1ccc(S(=O)(=O)N2CCOCC2)cc1`, the cell count in test [1] was 475. Also, the inhibition in test [1] was 1% (inactive); in test [3] it was -10.9% (inactive); in test [7], -6.32% (inactive); in test [8] it was 14.6% (inactive). In addition, the inhibition of aggregation in test [2] is -10.3% (inactive). Also, the figures for the nuclei count in test [2] and in test [3] were 94% and 114%, respectively. Besides, the fluorescence slope in test [4] was -0.466 (inactive). For the same compound, the NADPH fluorescence slope in test [5] is -3.6e-05 (inactive). In addition, the slope in test [6] was 0.00394 (inactive).

In the case of `COc1cccc(-c2nnc(NC(=O)Cc3cccs3)s2)c1`, in test [1], the cell count is 710. The inhibition is -5% (inactive) in test [1], 1.2% (inactive) in test [3], 2.67% (inactive) in test [7] and -7.11% (inactive) in test [8]. Also, in test [2], the inhibition of aggregation is 22% (inactive). In addition, the nuclei count in test [2] worked out at 79.8%; in test [3] it was 92%. In test [4], the fluorescence slope is -0.452 (inactive). Further, in test [5], the NADPH fluorescence slope was -3e-05 (inactive). Further, the slope in test [6] is 0.00526 (inactive).

Regarding `C(=N/n1c2ccccc2c2ccccc21)/c1ccco1`, the cell count in test [1] worked out at 360. The inhibition in test [1] is -2% (inactive); in test [3], 2.6% (inactive); in test [7], 12% (inactive); in test [8], 29.6% (inactive). Moreover, in test [2], the inhibition of aggregation was -20.7% (inactive). Further, the values for the nuclei count in test [2] and in test [3] were 102% and 109%, respectively. Also, the fluorescence slope in test [4] was -0.417 (inactive). In test [5], the NADPH fluorescence slope was -0.000138 (inactive). In addition, the slope in test [6] is 0.00632 (inactive).

As for `CC(CCc1ccccc1)NCc1ccncc1` (centres undefined), the cell count in test [1] turned out to be 564. Moreover, the inhibition in test [1] was 3% (inactive); in test [3], -75.4% (inactive); in test [7] it was 12.9% (inactive); in test [8], 23.5% (inactive). Also, the inhibition of aggregation in test [2] was -1.8% (inactive). Further, the nuclei count in test [2] came to 109%; in test [3], 130%. The fluorescence slope in test [4] is -0.409 (inactive). Besides, in test [5], the NADPH fluorescence slope is -1.4e-05 (inactive). The slope in test [6] was 0.00748 (inactive).

Consider `Cc1oc2cc3c(C(=O)OCCN(C)C)c(C)oc3cc2c1C(=O)OCCN(C)C`, for which the cell count in test [1] was found to be 445. For the same compound, the inhibition in test [1] was -6% (inactive); in test [3] it was -44.7% (inactive); in test [7] it was 48.3% (inactive); in test [8], 99.1% (active). The inhibition of aggregation in test [2] was -22.9% (inactive). Also, the nuclei count was determined as 95.2% in test [2] and 92.4% in test [3]. Further, the fluorescence slope in test [4] is -0.412 (inactive). Further, the NADPH fluorescence slope in test [5] was -3.3e-05 (inactive). Moreover, the slope in test [6] is 0.00351 (inactive).

`COc1ccc(-n2c(Cc3cccn3C)nnc2SCC(=O)Nc2ccc(Cl)cc2)cc1`: the cell count in test [1] amounted to 678. In addition, the inhibition in test [1] is -5.8% (inactive); in test [3] it was -22.9% (inactive); in test [7] it was 11.4% (inactive); in test [8], 23.2% (inactive). The inhibition of aggregation in test [2] was 8.1% (inactive). In addition, the nuclei count is 85% in test [2] and 119% in test [3]. Also, the fluorescence slope in test [4] was -0.567 (inactive). Further, the NADPH fluorescence slope in test [5] was -5e-06 (inactive). The slope in test [6] was 0.0052 (inactive).

`COc1cccc(NC(=O)C2CCCN2C(=O)Nc2cccc(F)c2)c1` (centres undefined): in test [1], the cell count worked out at 584. Further, the inhibition in test [1] was -15.1% (inactive); in test [3], -62.2% (inactive); in test [7] it was 9.51% (inactive); in test [8], 8.88% (inactive). Besides, in test [2], the inhibition of aggregation is -3.6% (inactive). Further, the results for the nuclei count in test [2] and in test [3] were 86.9% and 111%, respectively. Also, in test [4], the fluorescence slope is -0.512 (inactive). Further, the NADPH fluorescence slope in test [5] was -5.6e-05 (inactive). The slope in test [6] was 0.00468 (inactive).

Consider `Cc1nc2ncnn2c(Nc2ccc3c(c2)OCCO3)c1C`, for which the cell count in test [1] stood at 233. Moreover, the inhibition in test [1] was -9.3% (inactive); in test [3], -57.1% (inactive); in test [7], 9.15% (inactive); in test [8] it was -0.101% (inactive). In test [2], the inhibition of aggregation was 1.4% (inactive). Besides, the nuclei count in test [2] stood at 87.4%; in test [3] it was 97.7%. Besides, in test [4], the fluorescence slope was -0.614 (inactive). Further, the NADPH fluorescence slope in test [5] is -4.3e-05 (inactive). Besides, the slope in test [6] is 0.00442 (inactive).

For `CCOc1ccccc1-c1nc(-c2ccc(C)nc2OC)no1`, in test [1], the cell count is 404. In addition, the inhibition in test [1] is 4.8% (inactive); in test [3] it was 1.8% (inactive); in test [7] it was -91.4% (inactive); in test [8], -227% (inactive). Besides, in test [2], the inhibition of aggregation is -2% (inactive). The nuclei count in test [2] amounted to 82.1%; in test [3], 96.3%. In addition, the fluorescence slope in test [4] was -0.552 (inactive). The NADPH fluorescence slope in test [5] was 1.8e-05 (inactive). Further, in test [6], the slope was 0.00778 (inactive).
